Assay results: the supplement of paper PMC10412459

Tested on: K562 SF3B1 K700E vs K562 SF3B1 WT
Experiment: surviving fraction ratio K562 SF3B1 K700E / K562 SF3B1 WT (each relative to DMSO); higher = less selective killing of SF3B1 K700E cells
Details: 5 days
Procedure: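 Drug-sensitivity screen of an in-house 80-compound library in isogenic K562 SF3B1 K700E versus SF3B1 WT cells. 250 cells/well in 384-well plates were exposed 24 h after seeding to 0.5-1000 nM compound for 5 days, and viability was read by CellTiter-Glo. Surviving fraction is relative to DMSO, and the value is the ratio of surviving fraction in K700E to WT cells; the paper calls ratio <0.6 with P<0.01 selective.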

Structure (SMILES)	surviving fraction ratio K562 SF3B1 K700E / K562 SF3B1 WT (0.5nM)	surviving fraction ratio K562 SF3B1 K700E / K562 SF3B1 WT (1nM)	surviving fraction ratio K562 SF3B1 K700E / K562 SF3B1 WT (5nM)	surviving fraction ratio K562 SF3B1 K700E / K562 SF3B1 WT (10nM)	surviving fraction ratio K562 SF3B1 K700E / K562 SF3B1 WT (50nM)	surviving fraction ratio K562 SF3B1 K700E / K562 SF3B1 WT (100nM)	surviving fraction ratio K562 SF3B1 K700E / K562 SF3B1 WT (500nM)	surviving fraction ratio K562 SF3B1 K700E / K562 SF3B1 WT (1000nM)
CNCc1ccc(-c2[nH]c3cc(F)cc4c3c2CCNC4=O)cc1	0.834	0.856	0.825	0.831	0.897	0.794	0.847	0.711
CN1CC[C@H](c2c(O)cc(O)c3c(=O)cc(-c4ccccc4Cl)oc23)[C@H](O)C1 [Flavopiridol]	0.8	0.83	0.793	0.847	0.916	0.929	1.89	2.25
CCN(CC)CCNC(=O)c1c(C)[nH]c(/C=C2\C(=O)Nc3ccc(F)cc32)c1C [sunitinib]	1.09	1.08	0.928	1.33	0.86	1.2	0.73	0.857
Cn1ncnc1[C@H]1c2n[nH]c(=O)c3cc(F)cc(c23)N[C@@H]1c1ccc(F)cc1 [talazoparib]	0.824	0.778	0.775	0.743	0.552	0.571	0.794	
COc1cc2nccc(Oc3ccc(NC(=O)C4(C(=O)Nc5ccc(F)cc5)CC4)cc3)c2cc1OC [Cabozantinib]	0.718	0.805	0.831	0.71	0.733	0.704	0.503	0.686
CCn1c(C(=O)N(C2CC2)C2CC2)cc2c3c(ncn3C)c(Nc3cc(C)n(C)n3)nc21	0.923	0.951	1	0.938	0.82	0.801	0.844	0.893
